Screens deposited in PubChem by National Center for Advancing Translational Sciences (NCATS).
Shiga inhibitor – A qHTS for Small Molecule Inhibitors of Shiga Toxin; Vero cells, Shiga toxin protein synthesis inhibition reporter; inhibition, % at 38.7 µM; 290,000 compounds, 9.2% hits; in the data active = inhibition mostly above about 28%, no sharp cut-off; inactive = mostly below about 43%
CHX counter – Cycloheximide Counterscreen for Small Molecule Inhibitors of Shiga Toxin; cell reporter, cycloheximide protein synthesis inhibition counterscreen; max response, %; 300,000 compounds, 12% hits; AID 2314, 2010; in the data active = max response mostly above about 13%, no sharp cut-off; inactive = mostly below about 14%; note: read at 38.3 µM for the half of the compounds with a filed dose
AmpC detergent – qHTS Inhibitors of AmpC Beta-Lactamase (assay with detergent); P00811; AmpC hydrolysis of nitrocefin, absorbance 480 nm, 0.01% Triton; Potency, µM (doses to about 114 µM), most hits filed as inhibitors; 370,000 compounds, 0.041% hits; AID 485294, 2010; note: nearly all actives have a fitted effect of over 25% in size
Target sequence (P00811 whole entry, looked up): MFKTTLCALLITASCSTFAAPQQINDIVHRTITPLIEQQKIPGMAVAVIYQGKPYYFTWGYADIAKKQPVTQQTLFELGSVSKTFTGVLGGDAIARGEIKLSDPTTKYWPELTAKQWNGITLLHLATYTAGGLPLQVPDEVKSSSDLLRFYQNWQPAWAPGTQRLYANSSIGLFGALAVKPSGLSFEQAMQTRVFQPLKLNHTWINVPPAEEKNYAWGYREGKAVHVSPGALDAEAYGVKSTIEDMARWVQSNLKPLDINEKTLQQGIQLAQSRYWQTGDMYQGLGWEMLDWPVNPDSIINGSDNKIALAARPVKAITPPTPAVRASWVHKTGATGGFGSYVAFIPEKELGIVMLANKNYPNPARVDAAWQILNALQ
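AmpC (5.3 nM in the dispensed reagent) in 20 mM phosphate pH 7.0 with 0.01% (detergent screen) or 0.0001% Triton X-100 was preincubated with compounds for 15 min at room temperature. Nitrocefin was then added from an 800 uM solution, and hydrolysis was followed at 480 nm.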
NS1 inh – qHTS Assay for Inhibitors of Influenza NS1 Protein Function. AID 2326, 2010. 270,000 compounds, 0.4% hits. Potency, µM (series often up to 46.1 µM); calls by dose curve; note: actives are rising curves; nearly all actives have a fitted effect of over 50% in size
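Read-out: OD600 growth recovery of NS1-expressing budding yeast. Cells grown overnight at 30C in -URA glucose medium, washed, resuspended and diluted 1:100 in 2% galactose assay medium, pH 6.0. Same strain lacking NS1 served as positive control.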
AmpC inh no detg – qHTS Inhibitors of AmpC Beta-Lactamase (assay without detergent); P00811; AmpC nitrocefin hydrolysis, absorbance 480 nm, 0.0001% Triton; AID 485341, 2010; 330,000 compounds, 0.52% hits; Potency, µM (doses to about 57.1 µM), actives largely listed as inhibitors; note: nearly all actives have a fitted effect of over 20% in size
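AmpC (5.3 nM in the dispensed reagent) in 20 mM phosphate pH 7.0 with 0.01% (detergent screen) or 0.0001% Triton X-100 was preincubated with compounds for 15 min at room temperature. Nitrocefin was then added from an 800 uM solution, and hydrolysis was followed at 480 nm.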
Of the large screens only hits and unclear results are named; the others gave an inactive call. The full list was thinned out, with hits kept by preference. Unless noted, calls come from the whole dose curve; as a rule, active = well fitted curve in the direction sought with a large enough effect; inconclusive = small, poorly fitted or top-dose-only effect, or another doubt; inactive = no such curve, though single readings can be large; an effect the other way counts as inactive or inconclusive.

O=C(N/N=C/c1c(O)n(-c2ccccc2)c(=S)[nH]c1=O)c1ccccc1	Shiga inhibitor 60, CHX counter 40
COC(=O)c1c(-c2ccncc2)csc1NC(=O)c1ccoc1C	Shiga inhibitor 66, CHX counter 21, AmpC inh no detg inconclusive
Cc1cc(C)n2nc(CNC(=O)c3c(F)cccc3F)nc2n1	none (no result: Shiga inhibitor, CHX counter, NS1 inh, AmpC inh no detg)
CCc1ccc(CN(C(=O)c2cc3ccccc3oc2=O)C2CCS(=O)(=O)C2)cc1 (stereo not drawn)	Shiga inhibitor 72, CHX counter 27, AmpC detergent inconclusive
Cc1ccc2nc3c(cc2c1)CC1(C(=O)N(C)C(=O)N(C)C1=O)C1CCCCN31 (stereo not drawn)	Shiga inhibitor 68.6, CHX counter 18.6
Cc1ccc(Cn2cnc3ccccc32)cc1	none
Cc1csc(NC(=O)c2ccc(S(C)(=O)=O)cc2)n1	Shiga inhibitor 72, CHX counter 40 (no result: NS1 inh)
CCOC(=O)C1(Cc2ccc(Cl)cc2)CCN(C(=O)CCc2cnccn2)CC1	none
CCc1nnc(NS(=O)(=O)c2ccc(NC(=O)c3ccccc3)cc2)s1	none
CSc1cccc(NS(=O)(=O)c2ccc3[nH]cc(C(=O)N4CCCC4)c(=O)c3c2)c1	none (no result: Shiga inhibitor, CHX counter, NS1 inh, AmpC inh no detg)
O=C(COc1cc2oc(=O)c3c(c2cc1Cl)CCC3)Nc1cccnc1	CHX counter 27.6
O=C(Nc1ccc2c(c1)CCC2)c1ccccc1	Shiga inhibitor 48.3, CHX counter 30.6
COc1ccc(/C=N/NC(=O)c2cccc(S(=O)(=O)N3CCCC3)c2)cc1O	none (no result: Shiga inhibitor, CHX counter, NS1 inh)
CC(/C=N/NC(=O)c1nnn(-c2nonc2N)c1C(C)C)=C\c1ccccc1	CHX counter 28.6
CC(C)c1nnc(NC(=O)c2ccc3c(c2)OCO3)s1	Shiga inhibitor 125, CHX counter 40
O=C(Cc1ccc(Cl)cc1)Nc1nc2ccccc2[nH]1	none
CCC(=O)Nc1nc2ccc3nc(C)sc3c2s1	Shiga inhibitor 62.3, CHX counter 55.3, AmpC detergent inconclusive
CC(=O)c1ccc(N2CCN(C(=O)C(=O)c3c(C)[nH]c4ccccc34)CC2)cc1	CHX counter 15.4
NS(=O)(=O)c1ccc(NC(=O)c2ccc3c(c2)OCO3)cc1	none
CCn1cc(S(=O)(=O)NCc2ccc3c(c2)OCO3)cn1	none
CCN(CC)CCOC(=O)/C=C/c1ccccc1	none
Cc1ccc(C(=O)C[n+]2cccc3ccccc32)cc1	AmpC inh no detg 0.16µM
CN(c1ccccc1)c1nc(N)c([N+](=O)[O-])c(N2CCOCC2)n1	none
Cc1noc(C)c1C(=O)Nc1nccs1	none
O=C(N/N=C/c1ccccn1)c1cccc(NC(=O)c2ccccc2Cl)c1	Shiga inhibitor 34, CHX counter 11, AmpC inh no detg 18µM
COc1ccc(C(=O)/C=C/Nc2ccc(S(=O)(=O)Nc3nc(C)cc(C)n3)cc2)cc1OC	CHX counter 16
COC(=O)c1sccc1NC(=O)Nc1cccc(OC)c1	Shiga inhibitor 40, CHX counter 45
O=C(N/N=C/C1CCCCC1)c1cc(Cl)ccc1O	Shiga inhibitor 45
Cc1cccc(C(=O)NNC(=O)c2ccc(F)cc2)c1	CHX counter 14
O=Cc1ccc(-n2nncc2-c2ccc([N+](=O)[O-])cc2)cc1	none
Cc1nc2ccccc2c2oc(C(=O)NC3CC3)cc12	none
CCCOc1ccc(CNC(=S)Nc2ccccc2)cc1Cl	none
CNc1ncc(C(=O)C(C)(C)C)s1	AmpC detergent inconclusive, NS1 inh inconclusive
